# According to PubChem BioAssay AID1508600 (Functional Genomics Laboratory (NCATS/FGL), 2020):
# The whole screen tested about 53,000 sequences, of which about 3,700 (7%) were called active. The full list was thinned out, with actives kept by preference. A number with no mark means an inactive call.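 The calls were made as follows: active = gene knockdowns whose robust z-score for IL-1 alpha signal is at least 2 or at most -2, so actives lie on both sides; inactive = the rest.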
# Experiment: Components of the Cytosolic LPS Sensing Pathway: Gene Identification via Genome-wide siRNA Screen
# Settings: RAW264.7 macrophages, IL-1a HTRF, actives lie on both sides, screened at 100 nM (by protocol), cells primed 5 h with Pam3CSK4 first
# Text: Non-canonical inflammasome activation by cytosolic LPS is a critical component of the host response to Gram-negative bacterial infection, however we lack a comprehensive understanding of the cellular processes that control this pathway. Here we describe a genome-wide siRNA screen to identify genes regulating the mouse macrophage IL-1 alpha response to cytosolic LPS.
# RAW264.7 cells were maintained in complete DMEM media, comprising DMEM with 4.5 g/L glucose, 10% FBS (Gemini Bio-Products, West Sacramento, CA), 2 mM Glutamine (Lonza) and 20 mM HEPES (Lonza), hereafter complete DMEM.
# The RNAi screen was conducted in 384-well format using the Ambion Silencer Mouse Genome siRNA Library (#4391425), which consists of three unique, nonoverlapping, nonpooled siRNAs for each of 17,000 gene targets. siRNA reagents ([…]) were stamped into 384-well white flat-bottom microplates (Corning, 3570) using a Velocity11 VPrep liquid handling system (Agilent) integrated into a BioCel robotic platform (Agilent) in columns 1-22, leaving columns 23-24 empty for negative (Ambion, Negative control #1) and positive (mouse Casp4) controls, respectively. The median value of each plate's negative control column was used to normalize sample wells, and the positive control was used to assess transfection efficiency and assay performance.
# Lipofectamine RNAiMAX Transfection Reagent ([…]; Invitrogen) was added in […] serum-free, antibiotic-free media to plate wells using a Thermo Scientific Matrix WellMate and Microplate Stacker. Plates were incubated for 45 min at room temperature to allow for the sufficient formation of siRNA-lipid complexes. Cells were seeded at a density of 1x10^4 cells per well in 20 microL media containing 20% (vol/vol) FBS without antibiotics. The final concentration of siRNA in each well was 100 nM. Cells were cultured for 48h at 37 degrees C in 5% CO2 before addition of […] of TLR ligand Pam3CSK4 for 5 hours. The medium was then removed, replaced with […] growth media and cell were transfected with […] of LipidA and TransIT-TKO (Mirus) for 24 hour. At the end of the LipidA treatment, […] of supernatant was transferred to a 384 Greiner Bio-one non-binding low volume plate and […] of IL-1a HTRF reagent (Cisbio, 62MIL1APEH) was added and incubated at room temperature overnight. The plates were read on an EnVision plate reader (PerkinElmer). Cell viability was measured by adding 20ul Cell Titer Glo to the original plate and running a luminescence read on the EnVision. The quantified IL-1a signal for each siRNA gene-targeted well was divided by the median of the negative control wells and multiplied by 100 to achieve a negative control normalized value for each well/siRNA. This normalized value was then used to generate a robust z-score by first taking the log of each value and then by subtracting the median and dividing by the […].
row,Sequence,z-score
1,GGCCUGAAAAGACUGAUAATT against Vmn2r26,1.18
2,GGACAUCGGAUUCUACACCTT against Psg19,0.531
3,GUAUUAAGACCAAACAGAUTT against Olfr623,-0.497
4,GCUGAAAGUAUUCAUGUAATT against Sec13,-1.6
5,CCAAUCGAUACAUCAUUUUTT against Gmcl1,1.1
6,GGUUAUUAAGGAUAAACUGTT against Cops5,2.28 (active)
7,CGUGGAAGCUGUGUUAUCUTT against Il34,-0.112
8,GGAUAUAGGUGUGAUCUAGTT against Mxra7,0.9
9,GCAUAUACUUGAUUACCGUTT against Olfr830,-0.391
10,GCUUCCUACGGUGUGUCAATT against Hnrnpu,-2.43 (active)
11,GGAAAGCAAUGCAUUACAATT against Zbtb6,0.149
12,GGAUAUGCUGUGAAGUAUUTT against Plekhf2,1.68
13,CGCAUGCCUGUAAAAUAAATT against 2310057M21Rik,-1.37
14,GCAGAAGAAGAAGGGUUCCTT against Emx1,3.59 (active)
15,GGAAUAGUGAAGGUACUUUTT against Cer1,2.4 (active)
16,GGCAGUUAUUUCUAUCUUATT against 1700018F24Rik,0.683
17,GCCUCCUGAAUGACCACAUTT against Klk1b27,2.29 (active)
18,GGAAGGAAAUGUGUGAAAUTT against 4930555G01Rik,-0.194
19,CCUUGCAGCAUCAGGACUUTT against Ascl2,4.06 (active)
20,GGACUGAAGUGAAAUAAAUTT against Trav13-5,-0.949
21,GGAAGAUACAAGUCUUUUUTT against Akap12,1.85
22,GCAGAAUCGCUUCAGUUCUTT against Tmed6,0.49

row,Sequence,z-score
1,CCAGAAACCGUGAUAAAAUTT against Immp2l,2.12 (active)
2,GGUCAUGCACACUCGAAAUTT against Mrpl54,0.831
3,GGCCUAAACCCUUUCAUCUTT against V1rb6,-0.0202
4,GGCAUUUAUUAUCAGGCUGTT against Pes1,0.665
5,GGUGAGUAUAUUCAAGUUATT against Ndor1,4.36 (active)
6,GGGAAGGAUUAUGUCAAAUTT against Kit,0.328
7,GGUGAUCAACAAUGGCAAUTT against Clec4a3,1.26
8,GGAUGGAGAGAACUACUUATT against Gltpd2,0.999
9,GGAUUCUAGGAGAGAAUCATT against Cplx3,0.897
10,CGUCUAUCUUGGAUUACUATT against Dll1,2.11 (active)
11,GGUUCCAUGUUCAGAAUUUTT against Alg9,2.04 (active)
12,GCUUACUAAGGUGAUAAUGTT against Il17d,0.0918
13,GGCCAAACUGGAUUACUUATT against Tmprss11c,1.26
14,GGAUGAUUUAUGGUUACUGTT against Vmn1r80,2.01 (active)
15,GGAGUUCAACUAGAUGUGGTT against Bcl2l13,-1.2
16,GCCUCUGUUCCAUCUUGGATT against F830104G03Rik,1.61
17,CCAAGUUUUUAUGCAGAUATT against Pip5k1b,1.6
18,GGCCUGUUUUGAAGUAGAATT against B630019K06Rik,0.352
19,GGAUGAUGACUUCCUAGGGTT against Cpne7,-0.622
20,GGUUCUUUUUGCCACAGCCTT against Miga2,-2.31 (active)
21,GGAACUUUUUCAGAGCUCUTT against Senp3,-1.6
22,GGGAGCUCCAUUUAAAUUATT against Cnot6,-0.516

row,Sequence,z-score
1,GGAUAAGACCAUCAGAUUATT against Wdr31,1.18
2,GGAGCUCAUUAGCAAAUAUTT against Olfm5,-0.859
3,GGUUUCAAGAAAGAUAUGATT against Cntnap5b,-0.891
4,GGAGCUCUGUGAAUCUCUUTT against Ska1,-0.796
5,GGAAUUUGAUUCUCUGCCUTT against Zfp646,2.96 (active)
6,GCUGAGUGAAUCCACGUACTT against Mzb1,-2.65 (active)
7,GCUCAACAGGCUCAACUACTT against Cndp2,0.492
8,GGGAAUCCUAGACAUGCUGTT against Nphp4,-1.91
9,CCCAUCUGUUUGAGUGUAUTT against Ms4a1,-0.305
10,GGUUUUCAAAGUCCUGAAUTT against Myo3a,-1.96
11,CUUUUACACCAUCAUGACGTT against Mrgpra5,-2.06 (active)
12,GCAUCCUUAGUGAUUUCUATT against Slc48a1,0.601
13,CCACCGGAAUGACAUAAUGTT against Klk11,-0.578
14,GCCACGACCAUUCAGACUCTT against Lrrc42,1.27
15,GGAGACCCUGGUGAGAAGATT against Emid1,0.26
16,GGAAGAUAAAUCACAAUCATT against Cdc37l1,0.051
17,GCUAAUGAAGCAGAGCUGUTT against Olfr1359,0.388
18,GAUCUAGGACAGCUUAGAUTT against Avpr1b,-0.955
19,GUAAGGUAUUCAGUGACCUTT against Olfml2a,-2.23 (active)
20,GGUCAAGCAAGUGUUGGUUTT against Gart,-0.0147
21,GGAGUACGUGAUUGCUCUGTT against Rcvrn,-2.45 (active)
22,CCAGGAAGUUACAAUUCAATT against Ccpg1,0.181

row,Sequence,z-score
1,GGUUUUAUCAGAAUGUCAGTT against Atpaf2,0.464
2,GGUUGCUAGUGCUAAGGACTT against Pdlim2,0.245
3,GGUCUUUGAAUGGAACAAUTT against Aldh7a1,-1.04
4,GGAAAUCUGAAGAAUCAAGTT against Zup1,-0.621
5,GCGGACUACUAUGCUAAAGTT against Tgfb1,1.08
6,GGCCAUAGAUAUUCAAGGUTT against Olfr218,0.293
7,GGGACUGAAAUCUAUUUUGTT against Zfp217,2.16 (active)
8,GUUACUACAACAGCUACUATT against Krtap19-4,-2.37 (active)
9,CCGGAAAUUUUCUUUGCCCTT against Sec23ip,-1.12
10,CCAUCCUAGCUGUGGUAAGTT against Olfr554,1.32
11,GGAUUGAGAAAAUCUACAUTT against Tnfrsf8,0.505
12,CGGAUUACAAACCAUAAAATT against Mex3b,-0.497
13,GGAAGCCCACUACAACAAUTT against Krt19,-0.236
14,GGGAACUUUAGCUUAAAUUTT against Lypd6,0.135
15,GGCUCCUAUAUACUGAUCATT against Olfr1402,-2.65 (active)
16,GGAGGUGAUGCAGAUGCUGTT against Gpi1,3.06 (active)
17,GCAACUUUUAAUUGGUCUATT against Agrn,-0.537
18,CCAUGGGCCUACCAAACAGTT against Celf2,-1.86
19,GGAGGUAAAAGAUGAGAAATT against Plekho1,1.57
20,GGUGUUCAGAUGGUUCCCATT against Exosc1,-1.19
21,GCGAUGACCAAAAAUAUUGTT against Tmc1,-0.0131
22,GCUCAUCAAGCUGUACCUATT against Eif2b1,1.16

row,Sequence,z-score
1,GGACUUUGAGGAGAAGGAUTT against Rabep2,-1.34
2,GGAUCAAGGAGCAAGUGGUTT against B4galnt1,-1.7
3,GCUAAUGAUACAGAAGUUGTT against Snrpb2,0.661
4,CCGUACAUAUGGUGAUCCATT against Rtn1,-0.162
5,CCAUUGGAUUGGAACUGGATT against Dhx57,-0.288
6,GGUAAUGAAGGAACUGGAUTT against S100a1,0.0105
7,UUUCGAGCUGAUCCAUGAGTT against Tbata,1.19
8,CGGAUUAUUGGUUAGAAAUTT against C230013L11Rik,1.26
9,CCUUCAACCUUCGAGAUACTT against Kcnh2,-0.417
10,GGAAAUGUGGUAAUUCCGATT against Cd44,0.256
11,GGGCAUUAAGACAAAGAGUTT against Fam3c,0.769
12,GGCAAAUUAGCUAGUAUCATT against Rai2,-2.2 (active)
13,GGUAAGCUCCAAUUAUGCCTT against Ubr3,0.0463
14,GGACUUUUCAUUUGAAGCATT against Gar1,1.03
15,GGAUGUGUUCUAUUCUAUATT against Oprl1,0.134
16,GCCCAUCUUAGCAUUCUCUTT against Aldh4a1,-1.91
17,CGAUCUUCCAAACCCUCUUTT against Dhh,2.54 (active)
18,CCCAGGAACUAUGAGUUGUTT against Rnf31,-1.87
19,GCGAGUUUAAUGUUUAUGCTT against Pdgfra,-1.29
20,CGACACCUAAGUUCAGCACTT against Mief2,-1.91
